From PubChem BioAssay AID1159580 (chemical genetic matrix, 2015)
Values joined by “and” are separate entries in the source; they are usually repeats but may differ in a detail not shown here. Equal entries are not always repeated. About 2,000 (36%) of roughly 5,500 compounds were called active. Not shown: some 18% with an inconclusive outcome. Cut-off read from the data, not from the text of the source: active = normalized growth mostly below about 0.91 (no sharp cut-off); inconclusive = no clear call, values can overlap the other calls; inactive = mostly above about 0.92. The list shows a part of the results.

Assay: chemical genetic growth profiling, strain panel (AID 1159580);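 note: tested at 20 µM; growth read once vehicle control cultures reached saturation at 30 °C; 1 = growth at the plate median or of vehicle wells; lower values mean less growth of the strain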
Conditions: S. cerevisiae deletion strains, growth OD

Measured: normalized growth

CCC(Cc1c(I)cc(I)c(N)c1I)C(=O)O (stereo not given)
inactive: locus YAL013W, strain DEP1, stronger effect = lower value 0.979 | locus YAL021C, strain ccr4, stronger effect = lower value 0.934 | locus YAL030W, strain snc1, stronger effect = lower value 0.945 | locus YBL061C, strain skt5, stronger effect = lower value 0.955 | locus YBR021W, strain FUR4, stronger effect = lower value 1.03 | locus YBR023C, strain chs3, stronger effect = lower value 0.935 | locus YBR171W, strain sec66, stronger effect = lower value 0.921 | locus YBR229C, strain ROT2, stronger effect = lower value 0.989 | locus YBR231C, strain swc5, stronger effect = lower value 0.977 | locus YBR279W, strain paf1, stronger effect = lower value 0.945 | locus YCL016C, strain dcc1, stronger effect = lower value 0.934 | locus YCL029C, strain bik1, stronger effect = lower value 0.997 | locus YCR088W, strain abp1, stronger effect = lower value 0.935 | locus YDL005C, strain med2, stronger effect = lower value 0.95 | locus YDL035C, strain GPR1, stronger effect = lower value 1 | locus YDL040C, strain nat1, stronger effect = lower value 0.96 | locus YDL074C, strain BRE1, stronger effect = lower value 1.01 | locus YDL101C, strain DUN1, stronger effect = lower value 1.01 | locus YDL134C, strain PPH21, stronger effect = lower value 1.01 | locus YDL192W, strain arf1, stronger effect = lower value 0.997 | locus YDR001C, strain nth1, stronger effect = lower value 0.927 | locus YDR069C, strain doa4, stronger effect = lower value 0.951 | locus YDR101C, strain arx1, stronger effect = lower value 1 | locus YDR150W, strain NUM1, stronger effect = lower value 1.01 | locus YDR159W, strain sac3, stronger effect = lower value 0.895 | locus YDR162C, strain NBP2, stronger effect = lower value 0.982 | locus YDR195W, strain ref2 0.992 | locus YDR297W, strain sur2, stronger effect = lower value 0.954 | locus YDR318W, strain mcm21, stronger effect = lower value 1 | locus YDR334W, strain swr1, stronger effect = lower value 0.942 | locus YDR335W, strain msn5, stronger effect = lower value 0.947 | locus YDR388W, stronger effect = lower value 0.996 | locus YDR502C, strain sam2, stronger effect = lower value 0.991 | locus YEL003W, strain gim4, stronger effect = lower value 0.934 | locus YEL037C, strain rad23, stronger effect = lower value 0.947 | locus YEL061C, strain CIN8 (second series), stronger effect = lower value 0.942 | locus YEL061C, strain CIN8, stronger effect = lower value 0.994 | locus YER015W, strain faa2, stronger effect = lower value 0.977 | locus YER016W, strain bim1, stronger effect = lower value 0.927 | locus YER110C, stronger effect = lower value 1 | locus YER111C, strain swi4, stronger effect = lower value 0.925 | locus YER155C, strain BEM2 (second series), stronger effect = lower value 0.94 | locus YER155C, strain BEM2, stronger effect = lower value 1 | locus YER167W, strain BCK2, stronger effect = lower value 0.998 | locus YFR010W, strain ubp6, stronger effect = lower value 0.985 | locus YGL078C, strain dbp3, stronger effect = lower value 0.997 | locus YGL086W, strain mad1, stronger effect = lower value 0.986 | locus YGL167C, strain pmr1, stronger effect = lower value 0.928 | locus YGL173C, strain kem1, stronger effect = lower value 0.936 | locus YGL227W, strain vid30, stronger effect = lower value 0.949 | locus YGL240W, strain doc1, stronger effect = lower value 0.99 | locus YGL248W, strain PDE1, stronger effect = lower value 1 | locus YGL253W, strain hxk2, stronger effect = lower value 0.921 | locus YGR078C, strain PAC10, stronger effect = lower value 1.01 | locus YGR135W, strain pre9, stronger effect = lower value 1 | locus YGR229C, strain SMI1, stronger effect = lower value 1.02 | locus YGR252W, strain gcn5, stronger effect = lower value 1.04 | locus YHR013C, strain ard1, stronger effect = lower value 0.852 | locus YHR027C, strain rpn1, stronger effect = lower value 0.927 | locus YHR079C, strain IRE1 (second series), stronger effect = lower value 1 | locus YHR094C, strain hxt1, stronger effect = lower value 1 | locus YHR129C, strain ARP1, stronger effect = lower value 0.957 | locus YHR142W, strain chs7, stronger effect = lower value 0.912 | locus YHR200W, strain rpn10, stronger effect = lower value 1 | locus YIL066C, strain RNR3, stronger effect = lower value 1 | locus YIL073C, strain SPO22, stronger effect = lower value 1.04 | locus YIL125W, strain kgd1, stronger effect = lower value 0.992 | locus YIR030C, strain dcg1, stronger effect = lower value 0.996 | locus YJL092W, strain hpr5, stronger effect = lower value 0.942 | locus YJL095W, strain BCK1 (second series), stronger effect = lower value 0.959 | locus YJL115W, strain asf1, stronger effect = lower value 0.954 | locus YJL129C, strain trk1, stronger effect = lower value 0.931 | locus YJL134W, strain LCB3, stronger effect = lower value 1 | locus YJL154C, strain vps35, stronger effect = lower value 0.935 | locus YJL166W, strain qcr8, stronger effect = lower value 0.949 | locus YJL168C, strain set2, stronger effect = lower value 0.999 | locus YJL187C, strain SWE1 (second series), stronger effect = lower value 1.01 | locus YJR043C, strain POL32, stronger effect = lower value 1.03 | locus YJR075W, strain HOC1, stronger effect = lower value 1.02
1 (inactive) and 0.148 (active): locus YHR030C, strain SLT2, stronger effect = lower value
active: locus YAL026C, strain drs2, stronger effect = lower value 0.889 | locus YBR009C, strain hhf1, stronger effect = lower value 0.861 | locus YCL011C, strain gbp2, stronger effect = lower value 0.905 | locus YCL069W, strain vba3, stronger effect = lower value 0.907 | locus YDR137W, strain rgp1, stronger effect = lower value 0.71 | locus YDR392W, strain spt3, stronger effect = lower value 0.711 | locus YHR079C, strain IRE1, stronger effect = lower value 0.135 | locus YJL164C, strain tpk1, stronger effect = lower value 0.903 | locus YJR066W, strain TOR1, stronger effect = lower value 0.0664
0.993 (inactive) and 0.112 (active): locus YJL095W, strain BCK1, stronger effect = lower value
